The list is not random: actives were taken first. Their share in the collection is about 10%.
Luciferase inh – Firefly luciferase inhibition profiling of diverse chemical library using quantitative high-throughput screening; Luciferin 4-monooxygenase (Photinus pyralis), P08659; purified P. pyralis luciferase, luminescence, biochemical; 76,000 compounds, 2.5% hits; AID 1347043, 2019; Potency, µM (top dose mostly 115 µM), most hits filed as inhibitors; note: nearly all actives have a fitted effect of over 65% in size
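Inhibitors were tested against purified firefly luciferase in a biochemical, low-substrate format (both substrates at 10uM) and luminescence measured with a CCD imager.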
NPR1 antag – Natriuretic polypeptide receptor (hNpr1) antagonism - Primary qHTS. HEK293 hNpr1 GloSensor cGMP, ANP-stimulated luminescence. Potency, µM (series often up to 46.3 µM), for inactives: top-dose activity change, negative = inhibition, most hits filed as inhibitors. Atrial natriuretic peptide receptor 1 (Homo sapiens), P16066. 76,000 compounds, 1.6% hits; calls by dose curve; note: nearly all actives have a fitted effect of over 60% in size
Target sequence (P16066 whole entry, looked up): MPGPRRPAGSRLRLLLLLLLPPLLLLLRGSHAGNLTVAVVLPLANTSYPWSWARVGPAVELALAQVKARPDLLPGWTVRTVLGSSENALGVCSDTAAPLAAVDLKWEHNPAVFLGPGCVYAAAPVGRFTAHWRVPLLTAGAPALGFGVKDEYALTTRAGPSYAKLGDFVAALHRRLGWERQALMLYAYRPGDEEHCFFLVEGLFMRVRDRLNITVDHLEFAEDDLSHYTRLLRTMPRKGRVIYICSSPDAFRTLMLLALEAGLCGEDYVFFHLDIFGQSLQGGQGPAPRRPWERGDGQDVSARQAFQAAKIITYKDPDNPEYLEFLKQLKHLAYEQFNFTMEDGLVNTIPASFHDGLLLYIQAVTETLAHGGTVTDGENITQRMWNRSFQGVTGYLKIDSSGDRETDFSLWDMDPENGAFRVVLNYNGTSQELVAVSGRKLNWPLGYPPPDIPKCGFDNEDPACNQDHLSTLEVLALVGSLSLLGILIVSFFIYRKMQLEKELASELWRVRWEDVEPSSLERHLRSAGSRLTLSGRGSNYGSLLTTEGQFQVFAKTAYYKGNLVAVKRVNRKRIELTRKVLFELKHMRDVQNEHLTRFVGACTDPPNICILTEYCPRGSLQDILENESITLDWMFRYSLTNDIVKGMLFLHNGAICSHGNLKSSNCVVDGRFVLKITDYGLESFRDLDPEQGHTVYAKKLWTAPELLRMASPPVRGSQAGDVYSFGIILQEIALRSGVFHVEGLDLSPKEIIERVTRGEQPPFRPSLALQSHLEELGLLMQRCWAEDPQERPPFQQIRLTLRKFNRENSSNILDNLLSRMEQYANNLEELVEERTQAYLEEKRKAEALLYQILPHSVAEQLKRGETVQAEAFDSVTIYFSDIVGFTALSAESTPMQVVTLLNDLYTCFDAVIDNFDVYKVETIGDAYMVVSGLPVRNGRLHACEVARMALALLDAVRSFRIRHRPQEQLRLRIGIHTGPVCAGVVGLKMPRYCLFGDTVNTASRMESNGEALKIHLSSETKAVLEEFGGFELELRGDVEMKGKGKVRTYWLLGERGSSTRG
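HEK293 cells stably expressing human Npr1 and cGMP GloSensor pGS-40F, loaded 2 h with 2% GloSensor reagent, given compound 30 min at room temperature. Luminescence read before and 20 min after 0.1 nM hNppA.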
HEK cytotox – Cytotoxic Profiling in HEK 293 Cell Line of Diverse Libraries Using Quantitative High-Throughput Screening; 94,000 compounds, 6.6% hits; HEK 293 viability, ATP luminescence (CellTiter-Glo), 48-72 h; Potency, µM (doses to about 115 µM), without a hit: at the highest dose activity change, negative = cytotoxicity, usual class: inhibitors; note: nearly all actives have a fitted effect of over 60% in size
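250 HEK 293 cells/well; compound by pintool; incubated 48 or 72 hr at 37 degree Celsius; CellTiter-Glo added, 10 min RT, luminescence imaged.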
GPT2 inhibitor – Primary qHTS assay for inhibitors of Glutamate pyruvate transaminase 2 (GPT2); Recombinant GPT2, coupled pyruvate oxidase/HRP Amplex Red fluorescence; Potency, µM (highest dose often 57.7 µM), for inactives: top-dose activity change, negative = inhibition, hits mostly inhibitors; 100,000 compounds, 0.25% hits; AID 1671188, 2021; note: nearly all actives have a fitted effect of over 60% in size
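Recombinant GPT2 (10ng/uL) with 250uM a-KG and 2mM L-alanine, 30 min at room temperature, in HEPES pH 7.5 buffer. Pyruvate detected by pyruvate oxidase/HRP/Amplex Red fluorescence after 30 min in the dark; AOA (50uM) as positive control.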
3T3 cytotox – Cytotoxic Profiling in NIH 3T3 Cell Line of Diverse Libraries Using Quantitative High-Throughput Screening. NIH 3T3 viability, CellTiter-Glo ATP luminescence, 48-72 h. Potency, µM (top dose mostly 96.7 µM), for the others: at the top dose activity change, negative = cytotoxicity, usual class: inhibitors. 94,000 compounds, 4.3% hits; note: nearly all actives have a fitted effect of over 55% in size
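Viability of NIH 3T3 cells after 48 or 72 hr compound treatment at 37 °C was assessed by CellTiter-Glo, with luminescence imaged following a 10 min room-temperature step.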
* marks the source's active call; other numbers are inactive results; i = inactive; ? = inconclusive; nt = no result given; ! = not confirmed by another sample; [ ] = remark or other dose. Unless noted, calls come from the whole dose curve; as a rule, active = well fitted curve in the direction sought with a large enough effect; inconclusive = small, poorly fitted or top-dose-only effect, or another doubt; inactive = no such curve, though single readings can be large; an effect the other way counts as inactive or inconclusive. % is set by controls: 0 for no effect and ±100 for the full control effect; potency is the fitted concentration of half-maximal effect.

SMILES	Luciferase inh	NPR1 antag	HEK cytotox	GPT2 inhibitor	3T3 cytotox
Cc1ccccc1C(=O)NCCNC(=O)c1ccc(-c2cncnc2)cc1	nt	nt	-1.2%	nt	-7.8%
COc1ccccc1C(=O)N1CCC(N2C(=O)c3c(c(C)nn3-c3ccccc3)C2C2CC2)C1 (stereo unspecified)	nt	nt	39.8µM*	nt	?
Cc1noc(-c2ccc3c(c2)OCO3)c1C(=O)NCCC(c1ccccc1)c1ccccc1	i	-17.3%	22.4µM*	1.5%	?
CCc1cccc2c(C(CC(=O)NCc3ccc4c(c3)OCO4)c3ccc(OC)c(OC)c3)c[nH]c12 (stereo unspecified)	i	-21.4%	35.5µM*	-2.9%	?
COc1ccccc1-c1cccc(C(=O)N2CCC[C@H]2C(=O)NCC2CC2)c1	nt	nt	?	i	-19.3%[138 µM]
Cn1nccc1-c1cccc(CCOc2cnc3c(ccn3CC(=O)O)c2)c1	i	-13.3%[70.6 µM]	-8.9%[172 µM]	i	44.7µM*
COc1ccc(CN2CC(COc3ccccc3)Oc3ncccc3[S+]2(=O)[O-])cc1 (stereo unspecified)	nt	nt	22.4µM*	-8.1%[27.3 µM]	?
O=C(NC1CCN(Cc2cccc(-c3cccs3)c2)CC1)c1cccnc1	nt	nt	?	1.8%	?
c1ccc(CO[C@H]2COCCN(c3nc4ccccc4o3)C2)cc1	i	-2.4%[70.6 µM]	-23.9%[172 µM]	0.3%[88.5 µM]	-8.5%[138 µM]
CC(c1ccccc1)N1CCN(c2cccc(CN(C)S(C)(=O)=O)c2)CC1 (stereo unspecified)	nt	nt	44.7µM*	nt	?
COCCn1c(C)cc(C(=O)N2CCC3(CC2)CC(O)CCO3)c1C (stereo unspecified)	i	-9.3%	3.2%	4.7%	-11.8%
Cn1cccc1CN1CCC2(CC1)CN(Cc1ccccc1)CC2CO (stereo unspecified)	i	0.8%	?	i	?
CCN1C(=O)CCN(Cc2cn(C)c3ccc(OC)cc23)CC12CCOCC2	i	2.3%	?	-5.5%	31.6µM*
CCOC(=O)[C@@H]1CN(C(=O)c2ncoc2-c2ccccc2)[C@H]2c3ccc(OC)cc3O[C@@H]12	nt	nt	?	nt	-29.3%
O=C(O)c1cccc(-c2cncc(C(=O)O)c2)c1	nt	nt	-1.0%[172 µM]	-12.0%[88.5 µM]	2.9%[138 µM]
Cc1ccsc1CN1CC(Oc2ccc(-c3noc(C4CCOCC4)n3)cc2)C1	nt	nt	20µM*	i	39.8µM*
CC(C)(O)CCc1ccc(C(=O)NCc2noc(-c3ccco3)n2)cc1	i	4.1%	0.8%	i	-5.5%
O=C(Nc1ncc(-c2cccc(F)c2)c2c1OCC2)c1c[nH]c2ccccc12	?	-12.3%[70.6 µM]	50.1µM*	i	39.8µM*
Cc1nn2c(c1-c1ccccc1OCc1ccccc1)N(Cc1ccc(OCC(=O)O)cc1)CCC2	i	0.0%	-13.8%	i	25.1µM*
CSc1cccc(NC(=O)C2CCN(C(=O)c3ncn4c3COC(c3ccc(F)cc3)C4)CC2)c1 (stereo unspecified)	?	?	-28.5%	i	-9.2%
COc1ccc(C(=O)NC2CCN(c3cc(-c4ccc(Cl)cc4)[nH]n3)C2)cc1OC (stereo unspecified)	i	-14.9%	?	-11.2%	?
CC(C)N1CC2CCC(C1)N2Cc1cccc(-c2cccs2)c1	nt	nt	?	-13.4%	?
O=C(Cc1c[nH]c2ncc(-c3cccnc3)cc12)Nc1ccccc1	i	-1.1%[70.6 µM]	?	0.8%[88.5 µM]	25.1µM*
CCc1nc2c(c(-c3ccc(O)cc3)n1)CN(C(=O)c1cccc(Cl)c1)CC2	nt	nt	-10.2%	i	-27.7%
O=C(Cc1ccccc1)N1CCC2(Cc3ccccc3NC2=O)C1 (stereo unspecified)	i	-5.1%[70.6 µM]	100µM*	i	-24.3%[138 µM]
SMILES	Luciferase inh	NPR1 antag	HEK cytotox	GPT2 inhibitor	3T3 cytotox
COc1ccccc1-c1cccc(C(=O)N2CCC[C@H]2C(=O)NCc2ccc(F)cc2F)c1	nt	nt	?	0.3%	?
CCOCCNC(=O)c1cc(-c2ccccc2F)nc2c1cnn2C	nt	nt	-13.9%[172 µM]	nt	?
CN1C[C@@H](NC(=O)c2ccccn2)C[C@H]1c1nc(-c2ccc3ccccc3c2)no1	31.6µM*	-3.4%[70.6 µM]	?	4.7%[88.5 µM]	?
CC(C)(C)CC(=O)NCCc1noc(-c2ccccc2)n1	i	3.4%	-8.8%	i	-25.2%
Cc1cc(Cl)ccc1OCCN1CCN(CC2(O)CCCNC2)CC1 (stereo unspecified)	i	6.2%	12.6µM*	i	22.4µM*
CN(C)c1cccc(-c2cc3c(cn2)CN(Cc2cccnc2)CCN3)c1	?	-24.4%[70.6 µM]	?	i	?
Cc1cn2nc(C(=O)Nc3ccc4c(c3)OCCO4)cc2c(N2CCSCC2)n1	11.2µM*	-26.8%	?	-3.6%	-15.5%
CCN1c2cc(C(=O)Nc3cccc(C(=O)OC)c3)ccc2C(=O)N2CCCCCC21 (stereo unspecified)	i	-26.2%	?	i	17.8µM*
CCCNc1cc(N2CCC(CCC(=O)NCc3cccc(OC)c3)CC2)ncn1	?	-19.7%	-15.4%	4.9%	-1.4%
COC[C@@H]1CN(C(=O)c2cc3ccccc3[nH]2)C[C@H]1c1nc(C)no1	?	2.9%	i	-14.0%	1.4%
COc1cccc(NC(=O)Cn2c(N3CCCCC3)nc(C)c(C)c2=O)c1	i	-14.1%	?	i	?
COCCCn1c(=O)c(C(=O)NCCc2ccccc2)nc2cccnc21	nt	nt	-0.4%	-7.0%	-23.0%
O=C(Nc1ccccc1)c1cnc2n1CCN(Cc1ccc3[nH]ccc3c1)CC2	i	-2.3%[70.6 µM]	100µM*	i	89.1µM*
CC1=C[C@@H](CNCc2ccco2)[C@H](C(C)C)C[C@H]1Cc1nnc(-c2ccccc2F)o1	i	-21.1%[70.6 µM]	79.4µM*	-0.4%[88.5 µM]	?
Cc1cccc(C(=O)N2CCCCCC2c2nnc(-c3ccccc3)o2)c1 (stereo unspecified)	i	4.1%	?	1.0%	?
COc1ccc(NC(=O)N2Cc3[nH]cnc3C[C@H]2c2nc(-c3ccc(F)cc3)no2)cc1	?	-30.2%[70.6 µM]	?	0.2%[88.5 µM]	50.1µM*
CCC1Oc2ccc(NC(=O)c3ccccc3F)cc2CN(CCc2ccc(OC)c(OC)c2)C1=O (stereo unspecified)	i	-1.4%	?	i	39.8µM*
O=C(NCc1cccs1)[C@@H]1C[C@@H](O)[C@H](O)[C@@H]2NC(=S)N(c3ccc(OC(F)(F)F)cc3)[C@@H]21	44.7µM*	-5.3%	?	3.6%	?
CCc1cn[nH]c1C1CCCN(C(=O)c2oc3cc(C)ccc3c2C)C1 (stereo unspecified)	i	-3.0%	?	-2.1%	44.7µM*

From PubChem
